AMA1 RON2 block – disrupts binding of P. falciparum AMA1 to RON2. hit rate 0.2% among 360,000. Potency, µM (top dose mostly 58.2 µM), without a hit: at the top dose activity change, negative = inhibition, hits mostly inhibitors. AID 720542. AlphaScreen AMA1-biotinylated RON2 peptide binding;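 further: 0% = vehicle wells and -100% = peptide control; nearly all actives have a fitted effect of over 45% in size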
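AMA1 (3D7) with his tag at 25 nM final met compounds first, then biotinylated RON2 peptide at 25 nM; detection used donor plus acceptor beads, 10 µg/mL apiece, read by AlphaScreen after 30 min at room temperature.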
Pf growth 48h – inhibits P. falciparum growth in the first generation, 48 h. P. falciparum luciferase growth in erythrocytes, 48 h. Potency, µM (highest dose often 28.7 µM), without a hit: top-dose activity change, negative = inhibition, hits mostly inhibitors. hit rate 5.9% among 310,000; further: on the % scale 0 is the no-effect control and ±100 the full control effect
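First compound was added to culture medium, then infected red cells at 0.1% parasitemia and 2% hematocrit (final). After incubation at 37 C under 5% CO2, luciferase detection reagent was dispensed and light output recorded.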
SARS PLpro yeast – SARS-CoV PLP inhibition in yeast; hit rate 0.19% among 330,000; S. cerevisiae expressing SARS-CoV PLpro, growth rescue; AID 485353; Potency, µM (titrated, usually from 32.9 µM), for inactives: at the top dose activity, positive = growth rescue, actives largely listed as activators; calls by dose curve; further: 0% is about no effect; nearly all actives have a fitted effect of over 55% in size
Pf growth 96h – inhibits malaria parasite growth, 96 h | P. falciparum luciferase reporter growth, 96 h | Potency, µM (top dose mostly 28.7 µM), inactives show top-dose activity change, negative = inhibition, usual class: inhibitors | hit rate 6.9% among 320,000; further: on the % scale 0 is the no-effect control and ±100 the full control effect
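Two parasite generations (96 h, 37 C, 5% CO2) of compound exposure in infected erythrocytes (0.05% parasitemia, 2% hematocrit). Luciferase-reporter P. falciparum; decreased luminescence indicates inhibited growth, aimed at apicoplast-acting delayed death.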
The depositor's hits bear a star. The list is not random: actives were taken first. Their share in the collection is about 9.4%. Unless noted, the call rests on the fitted dose curve; in most records, active means well fitted curve in the direction sought with a large enough effect; inconclusive means small, poorly fitted or top-dose-only effect, or another doubt; inactive means no such curve, though single readings can be large; an effect the other way counts as inactive or inconclusive. Potency means the concentration at half of the fitted maximal effect.

For CC(=O)c1ccc(-c2ccc(C(=O)Nc3nc(-c4ccccn4)cs3)o2)cc1 the results were AMA1 RON2 block 47.6% and SARS PLpro yeast 1.2%.
For O=C(NC(c1ccccc1)C(Cl)(Cl)Cl)c1ccccc1 (centres undefined) the results were AMA1 RON2 block 0.9%, Pf growth 48h inconclusive, SARS PLpro yeast -44.4% and Pf growth 96h -29.5%.
`O=C1C2CCC(C(O)C2)N1Cc1ccccc1` (centres undefined) gave AMA1 RON2 block 3.6%, Pf growth 48h 17.8%, SARS PLpro yeast 2.0% and Pf growth 96h inconclusive.
`CCC1=NN2C(=N)/C(=C\c3ccc(OCCOc4ccc(NC(C)=O)cc4)cc3)C(=O)N=C2S1` gave AMA1 RON2 block 9.4%, Pf growth 48h -24.2%, SARS PLpro yeast 1.6% and Pf growth 96h -28.6%.
Screening COc1ccc(Cl)cc1S(=O)(=O)N1CCCC(C(=O)NCCc2ccccc2)C1 (centres undefined) returned AMA1 RON2 block -7.1%, Pf growth 48h 37.8%, SARS PLpro yeast -1.8% and Pf growth 96h 10.4µM*.
For CC(=O)/C(=N/Nc1ccc([N+](=O)[O-])cc1)N1CCCc2ccccc21 the results were AMA1 RON2 block 2.2%, Pf growth 48h inconclusive, SARS PLpro yeast 2.8% and Pf growth 96h 23.8%.
Screening N#C/C(=C/c1ccc(N2CCOCC2)o1)c1ccc(Br)cc1 returned AMA1 RON2 block -21.9%, Pf growth 48h 76.0%, SARS PLpro yeast -11.5% and Pf growth 96h 5.22µM*.
For COc1ccc(S(=O)(=O)N2CCN(C(=O)COc3ccc4c(C)cc(=O)oc4c3)CC2)cc1 the results were AMA1 RON2 block 15.4%, Pf growth 48h inconclusive, SARS PLpro yeast 0.8% and Pf growth 96h 4.65µM*.
CC1(C)CC(=O)C=C(NNC(=O)C2CCCCC2)C1 was read as AMA1 RON2 block -7.0%, Pf growth 48h -3.5%, SARS PLpro yeast 19.0% and Pf growth 96h -10.6%.
For O=C1C=C(NC2CCCCC2)CCC1 the results were AMA1 RON2 block 10.9%, Pf growth 48h 13.1µM*, SARS PLpro yeast -2.2% and Pf growth 96h 13.1µM*.
Screening COc1cc2c(cc1OC)C(COc1ccccc1OC)N(C(=O)c1ccco1)CC2 (centres undefined) returned AMA1 RON2 block -8.0%, Pf growth 48h inconclusive, SARS PLpro yeast -0.6% and Pf growth 96h 6.57µM*.
Screening Cc1nc(N2CCN(S(=O)(=O)c3ccccc3)CC2)c2c3c(sc2n1)CC(C)CC3 (centres undefined) returned AMA1 RON2 block -13.4%, Pf growth 48h inconclusive, SARS PLpro yeast 2.2% and Pf growth 96h 10.4µM*.
`COC(=O)c1cc(C(=O)OC)n(Cc2ccc(Cl)cc2Cl)n1` gave AMA1 RON2 block 6.0%, Pf growth 48h -8.2% and SARS PLpro yeast -13.8%.
For N#Cc1ccc(-c2csc(NNC(=O)c3ccc(Br)cc3)n2)cc1 the results were AMA1 RON2 block 12.8%, Pf growth 48h 1.65µM*, SARS PLpro yeast -8.4% and Pf growth 96h 2.94µM*.
For Cc1nc2ccccc2c(=O)n1-c1ccc([N+](=O)[O-])cc1 the results were AMA1 RON2 block 2.7%, Pf growth 48h -7.1%, SARS PLpro yeast 2.3% and Pf growth 96h 14.7µM*.
Screening Cc1ccc(C(C)C)c(OCCCN(C)Cc2ccccc2)c1 returned AMA1 RON2 block -20.6%, Pf growth 48h 13.1µM*, SARS PLpro yeast -4.9% and Pf growth 96h inconclusive.
Screening COc1ccc(C(=O)N2CCCCCCC2)cc1OC1CCN(C(C)C)CC1 returned AMA1 RON2 block 0.0%, Pf growth 48h 12.2%, SARS PLpro yeast 16.4% and Pf growth 96h 3.7µM*.
`COc1ccc(OC)c(CNC(=O)C2CCN(S(=O)(=O)N3CCC(C)CC3)CC2)c1` gave AMA1 RON2 block -2.4%, Pf growth 48h 1.4%, SARS PLpro yeast -0.7% and Pf growth 96h 11.7µM*.
CCn1cc(C(=O)NCCN(C)CCc2ccccc2)c(=O)c2cc(S(=O)(=O)N(C)C)ccc21 was read as AMA1 RON2 block -5.9%, Pf growth 48h inconclusive, SARS PLpro yeast -1.3% and Pf growth 96h inconclusive.
`CCN(CC)CCNC(=O)CS(=O)Cc1nc(-c2ccccc2Cl)oc1C` (centres undefined) gave AMA1 RON2 block -1.9%, Pf growth 48h 2.1%, SARS PLpro yeast 13.1% and Pf growth 96h 10.4µM*.
Cc1cccc2sc(NC(=O)[C@@H]3CCCN3C(=O)c3cccs3)nc12 was read as AMA1 RON2 block 6.5%, Pf growth 48h 5.1%, SARS PLpro yeast -19.4% and Pf growth 96h 21.7%.
Screening O=[N+]([O-])c1ccc(NCCO)c2ncccc12 returned AMA1 RON2 block -10.3%, Pf growth 48h 8.9%, SARS PLpro yeast -1.1% and Pf growth 96h 15.7%.
Screening CCC(C)(C)NC(=O)CSc1nc(Cc2ccccc2)nc2ccccc12 returned AMA1 RON2 block -1.7%, Pf growth 48h inconclusive, SARS PLpro yeast -6.0% and Pf growth 96h inconclusive.

Source: PubChem BioAssay
